PubChem BioAssay
Active and inactive are the calls of the source. No rule for the calls is given here.

target: Protein kinase 7 (PK7), Plasmodium falciparum 3D7 (PF3D7_0213400) (UniProt Q7YTF7); experiment: inhibition of Plasmodium PK7 catalytic activity – biochemical, TCAMS antimalarial set, Kinase-Glo luminescence (AID 1159587); details: recombinant PfPK7, Kinase-Glo ATP depletion luminescence
Sequence (Q7YTF7 1-343): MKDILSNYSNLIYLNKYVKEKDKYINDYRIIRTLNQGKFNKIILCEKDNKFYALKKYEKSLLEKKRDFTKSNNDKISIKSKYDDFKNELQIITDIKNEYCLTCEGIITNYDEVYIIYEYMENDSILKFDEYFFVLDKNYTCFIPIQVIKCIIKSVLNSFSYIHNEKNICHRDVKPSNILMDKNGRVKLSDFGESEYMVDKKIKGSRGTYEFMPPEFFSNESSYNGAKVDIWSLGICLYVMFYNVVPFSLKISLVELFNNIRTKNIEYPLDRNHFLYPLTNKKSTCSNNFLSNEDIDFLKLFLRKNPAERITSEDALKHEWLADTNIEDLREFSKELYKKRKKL

outcome, inactive:
c1ccc2[nH]c(-c3ccc(-c4ccc(CN5CCC(N6CCCCC6)CC5)cc4)s3)nc2c1, Cc1cc(C)cc(OCC(O)CN(Cc2cc(Cl)cc(Cl)c2)C(=O)Nc2ccc([N+](=O)[O-])cc2)c1 (stereo not given), O=c1cc(NCCCNCc2cc(C(F)(F)F)ccc2F)[nH]c2ccccc12, CC(NCC(O)Cn1c2ccccc2c2ccccc21)c1ccccc1 (stereo not given), Cc1c(C(=O)N(C)C)sc2c1c(=O)n(Cc1ccccc1)c(=O)n2CC(=O)Nc1ccccc1F, C=CCC(C(=O)Nc1ccnc2ccc(OC)cc12)C1CCN(CCCCCCC)CC1 (stereo not given), Cc1cccc(NC(=O)Nc2cccc(-c3ccc(-c4nc5ccc(C(F)(F)F)cc5[nH]4)cc3)c2)c1, CCc1cc(Cc2cnc(N)nc2N)cc(CC)c1OC, CCCCCCCN(CCCCCCC)CCCC(=O)Nc1ccnc2ccc(OC)cc12, CC(C)CCNCc1ccc(OCc2cccc(COc3ccc(CNCCC(C)C)cc3I)c2)c(I)c1, CCCCCc1cc(O)c2c(c1)OC(C)(C)C=C2C1=CCN(Cc2ccsc2)CC1, Clc1cc(Nc2ncnc3sc(C#C[C@H]4CCCN4)cc23)ccc1OCc1cccnc1Cl, Oc1ccc(CCCNc2nc(NCc3cccc4ccccc34)nc(N3CCCNCC3)n2)cc1, Cc1noc(C)c1-c1ccc2c(Nc3ccccc3C(C)(C)C)c(C(=O)NCc3ccc4c(c3)OCO4)cnc2c1, CCN(CC)CCOc1ccc(C(O)(C#CC(O)(c2ccccc2)c2ccc(OCCN(CC)CC)cc2)c2ccccc2)cc1 (stereo not given), COc1ccc(-n2ncc(C(=O)N3CCC4(C3)C(=O)N(c3ccccc3)c3ccccc34)c2C)cc1 (stereo not given), O=S(=O)(Nc1cccc(CCN2CCC(N3CCCCC3)CC2)c1)c1ccc2c(c1)OCCO2, CN1CCN(CC(=O)Nc2ccc(-c3cccc(-c4nc5ccc(F)cc5[nH]4)c3)cc2)CC1, CC(C)(C)NC(=O)c1ccc(Oc2ccc(OC(F)(F)F)cc2)c(NC(=O)C(C)(C)C)c1, CCCCCN1CCCC(CNS(=O)(=O)c2cccc(C(=O)Nc3ccc(C(F)(F)F)cc3)c2)C1 (stereo not given), O=C(NCCNc1ccnc(NCc2ccc(F)cc2)n1)c1cc2ccccc2s1, NC1CCN(Cc2cccc(-c3ccc(-c4nc5ccccc5[nH]4)s3)c2)C1 (stereo not given), Cc1[nH]c(C)c(-c2ccc(OCc3cccc(C(F)(F)F)c3)nc2)c(=O)c1Br, CCSc1nnc(C2CCCN(CC(=O)Nc3cc(C(F)(F)F)ccc3Cl)C2)n1CC (stereo not given), Cc1cc(NN=Cc2cccc(F)c2)c2ccc(F)cc2n1
